Experimental data as given in the supplement of paper PMC10646978.
± gives the standard deviation.

Tested on: RAW-Dual (murine macrophage reporter line)
Assay: NF-kB reporter (SEAP) activity fold change vs agonist alone; higher = enhanced NF-kB activity
Settings: modulator concentration 10 µM; agonist: MPLA […]
Procedure, shortened: (§1)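 In 384-well plates holding 50 000 RAW-Dual murine macrophage reporter cells per well, compound at 10 μM final was pre-incubated for 1 hour at 37 °C, after which a PRR agonist was added overnight. Supernatant SEAP read with QUANTI-Blue at 620 nm absorbance reported NF-κB, and Lucia luciferase read with QUANTI-Luc luminescence reported IRF. Fold change values come from dividing each reporter signal by the mean of agonist-only control wells on the same plate, averaged over replicate plates with propagated errors.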

**Q.** How did the NF-kB reporter turn out when `CC(=O)Nc1ccc(S(=O)(=O)N2CCCc3ccccc32)cc1` was run?
**A.** 1.09 ± 0.1

**Q.** How did the NF-kB reporter turn out when `CN(C)CCCN1c2ccccc2CCc2ccc(Cl)cc21.Cl` was run?
**A.** 1.64 ± 0.2

**Q.** For `CCCCOc1ccc(C(=O)Nc2cc(-c3nc4ccccc4o3)ccc2OC)cc1`, which NF-kB reporter is on record?
**A.** 0.965 ± 0.025

**Q.** With `CCOC(=O)c1c(N)sc(C(=O)N2CCCC(C(N)=O)C2)c1C` (centres undefined) as the compound, how does the NF-kB reporter read?
**A.** 0.356 ± 0.17

**Q.** Which NF-kB reporter does the source give for `Cn1nc(CNC(=O)c2cccc3ccccc23)cc1C1CC1` here?
**A.** 0.963 ± 0.025

**Q.** Which NF-kB reporter does the source give for `CCOc1ccc(CN(CCc2ccc3c(c2)OCO3)Cc2cccc3ccccc23)cc1` here?
**A.** 1.07 ± 0.074

**Q.** `Cc1cnc(C(=O)O)c[n+]1[O-]` was tested. Which NF-kB reporter did it give?
**A.** 1.03 ± 0.026

**Q.** How did the NF-kB reporter turn out when `O=S(=O)(c1ccc(F)cc1)N1CCC(c2nc3ccccc3[nH]2)CC1` was run?
**A.** 1.03 ± 0.028

**Q.** With `O=C(Cn1cnc(-c2ccc(Cl)cc2)cc1=O)N1CCOCC1` as the compound, how does the NF-kB reporter read?
**A.** 0.925 ± 0.07

**Q.** `O=C(C=Cc1ccc(O)cc1)c1ccc(O)cc1O` was tested. Which NF-kB reporter did it give?
**A.** 1.74 ± 0.12

**Q.** How did the NF-kB reporter turn out when `Cc1cc(OC2CCN(S(=O)(=O)CCc3ccccc3)C2)cc(=O)n1C` (centres undefined) was run?
**A.** 1.15 ± 0.067

**Q.** How did the NF-kB reporter turn out when `CCCC(=O)Nc1ccc(N2CCCCC2)cc1` was run?
**A.** 0.979 ± 0.09

**Q.** Which NF-kB reporter does the source give for `CN(C)CCOC(c1ccc(Cl)cc1)c1ccccn1.O=C(O)/C=C\C(=O)O` (centres undefined) here?
**A.** 0.954 ± 0.073

**Q.** How did the NF-kB reporter turn out when `CS(=O)(=O)Nc1cccc(F)c1` was run?
**A.** 1.03 ± 0.061

**Q.** `CCOc1ccc(N=Cc2c(Nc3ccc(OCC)cc3)nc3ccccn3c2=O)cc1` was tested. Which NF-kB reporter did it give?
**A.** 1.19 ± 0.17

**Q.** How did the NF-kB reporter turn out when `Cc1cnc2c(c1SCC(=O)N1CCc3ccccc31)c(=O)n(C)c(=O)n2C` was run?
**A.** 0.916 ± 0.069

**Q.** For `CCOC(=O)c1ccc(N2C(=O)CC(N3CCN(c4ccc([N+](=O)[O-])cc4)CC3)C2=O)cc1` (centres undefined), which NF-kB reporter is on record?
**A.** 0.928 ± 0.071

**Q.** How did the NF-kB reporter turn out when `CS(=O)(=O)C1CC2CCC(C1)N2C(=O)c1cccc(Oc2ccc(F)cc2)c1` (centres undefined) was run?
**A.** 1.06 ± 0.15

**Q.** With `Cn1ccc(C(=O)Nc2nc(C(C)(C)C)cs2)n1` as the compound, how does the NF-kB reporter read?
**A.** 1.19 ± 0.083

**Q.** `NC(=S)c1cc2ccc(O)cc2oc1=O` was tested. Which NF-kB reporter did it give?
**A.** 2.26 ± 1.2

Tested on: RAW-Dual (murine macrophage reporter line)
Assay: IRF reporter (Lucia luciferase) activity fold change vs agonist alone; higher = enhanced IRF activity
Settings: modulator concentration 10 µM; agonist: 3'3'-cGAMP 10 ug/mL
Procedure, shortened: as §1

**Q.** For `CCc1c(C)nc(-n2nc(C)cc2NC(=O)CSCc2ccccc2)[nH]c1=O`, which IRF reporter is on record?
**A.** 0.973 ± 0.065

**Q.** How did the IRF reporter turn out when `COC(=O)Nc1nc2cc(S(=O)c3ccccc3)ccc2[nH]1` (centres undefined) [Prestw-1459] was run?
**A.** 0.896 ± 0.04

**Q.** For `Cc1[nH]c2ccccc2c1CCNCc1ccc(/C=C/C(=O)NO)cc1`, which IRF reporter is on record?
**A.** 0.0565 ± 0.0025

**Q.** Which IRF reporter does the source give for `O=C(CSc1nc(-c2ccccc2)c(-c2ccccc2)[nH]1)N1CCOCC1` here?
**A.** 0.897 ± 0.032

**Q.** For `O=[N+]([O-])c1ccc2nc(S)sc2c1`, which IRF reporter is on record?
**A.** 0.82 ± 0.082

**Q.** For `Cc1n[nH]c(C)c1CCC(=O)NC1CCC(F)(F)CC1`, which IRF reporter is on record?
**A.** 0.955 ± 0.062

**Q.** For `O=C(Nc1nc2ccc(Cl)cc2s1)c1ccc(Br)s1`, which IRF reporter is on record?
**A.** 0.975 ± 0.043

**Q.** `CC1(C)[C@H](C(=O)O)N2C(=O)C[C@H]2S1(=O)=O` was tested. Which IRF reporter did it give?
**A.** 0.944 ± 0.072

**Q.** How did the IRF reporter turn out when `NCC(=O)O` was run?
**A.** 0.912 ± 0.068

**Q.** Which IRF reporter does the source give for `Br.C=CCn1c(=N)n(CC(=O)c2cccc([N+](=O)[O-])c2)c2ccccc21` here?
**A.** 1.13 ± 0.064

**Q.** With `Cc1cc(OC2CCN(C(=O)c3csc(C)n3)CC2)nc(C)n1` as the compound, how does the IRF reporter read?
**A.** 0.954 ± 0.088

**Q.** With `Ic1ccc(N=Cc2ccc(C=Nc3ccc(I)cc3)cc2)cc1` as the compound, how does the IRF reporter read?
**A.** 0.954 ± 0.038

**Q.** For `O=Cc1ccc(OC(=O)c2cccc(C(=O)Oc3ccc(C=O)cc3)c2)cc1`, which IRF reporter is on record?
**A.** 0.975 ± 0.064

**Q.** For `COc1ccc(-c2[nH]c(-c3ccccc3)nc2SCC(=O)NC2CCCC2)cc1`, which IRF reporter is on record?
**A.** 0.892 ± 0.03

**Q.** With `CCN(C=Nc1sc2c(c1C#N)CC(C)(C)NC2(C)C)CC` as the compound, how does the IRF reporter read?
**A.** 0.969 ± 0.044

**Q.** Which IRF reporter does the source give for `CCOC(=O)N1CCC(=C2c3ccc(Cl)cc3CCc3cccnc32)CC1` here?
**A.** 0.725 ± 0.04

**Q.** Which IRF reporter does the source give for `Cc1cc(OCC(=O)Nc2ccccc2-c2ccccc2)ccc1Br` here?
**A.** 1.03 ± 0.048

**Q.** `NC(CO)(CO)CO.O=C(c1ccccc1)c1ccc2n1CCC2C(=O)O` (centres undefined) was tested. Which IRF reporter did it give?
**A.** 0.933 ± 0.032

**Q.** `O=C(Nc1cc(C(F)(F)F)cc(C(F)(F)F)c1)c1cc2ccccc2o1` was tested. Which IRF reporter did it give?
**A.** 0.953 ± 0.042

**Q.** How did the IRF reporter turn out when `CC(=O)Nc1ccc(S(=O)(=O)N2CCCc3ccccc32)cc1` was run?
**A.** 1.13 ± 0.043

**Q.** Which IRF reporter does the source give for `CN(C)CCCN1c2ccccc2CCc2ccc(Cl)cc21.Cl` here?
**A.** 0.503 ± 0.02

**Q.** Which IRF reporter does the source give for `CCCCOc1ccc(C(=O)Nc2cc(-c3nc4ccccc4o3)ccc2OC)cc1` here?
**A.** 0.965 ± 0.042

**Q.** For `CCOC(=O)c1c(N)sc(C(=O)N2CCCC(C(N)=O)C2)c1C` (centres undefined), which IRF reporter is on record?
**A.** 0.982 ± 0.039

**Q.** How did the IRF reporter turn out when `Cn1nc(CNC(=O)c2cccc3ccccc23)cc1C1CC1` was run?
**A.** 0.833 ± 0.031

**Q.** Which IRF reporter does the source give for `CCOc1ccc(CN(CCc2ccc3c(c2)OCO3)Cc2cccc3ccccc23)cc1` here?
**A.** 0.619 ± 0.061

**Q.** `Cc1cnc(C(=O)O)c[n+]1[O-]` was tested. Which IRF reporter did it give?
**A.** 0.962 ± 0.069

**Q.** With `O=S(=O)(c1ccc(F)cc1)N1CCC(c2nc3ccccc3[nH]2)CC1` as the compound, how does the IRF reporter read?
**A.** 0.913 ± 0.033

**Q.** How did the IRF reporter turn out when `O=C(Cn1cnc(-c2ccc(Cl)cc2)cc1=O)N1CCOCC1` was run?
**A.** 0.933 ± 0.032

**Q.** How did the IRF reporter turn out when `O=C(C=Cc1ccc(O)cc1)c1ccc(O)cc1O` was run?
**A.** 0.305 ± 0.012

**Q.** With `Cc1cc(OC2CCN(S(=O)(=O)CCc3ccccc3)C2)cc(=O)n1C` (centres undefined) as the compound, how does the IRF reporter read?
**A.** 0.7 ± 0.054

**Q.** How did the IRF reporter turn out when `CCCC(=O)Nc1ccc(N2CCCCC2)cc1` was run?
**A.** 0.895 ± 0.043

**Q.** With `CN(C)CCOC(c1ccc(Cl)cc1)c1ccccn1.O=C(O)/C=C\C(=O)O` (centres undefined) as the compound, how does the IRF reporter read?
**A.** 0.752 ± 0.03

**Q.** For `CS(=O)(=O)Nc1cccc(F)c1`, which IRF reporter is on record?
**A.** 1 ± 0.17

**Q.** How did the IRF reporter turn out when `CCOc1ccc(N=Cc2c(Nc3ccc(OCC)cc3)nc3ccccn3c2=O)cc1` was run?
**A.** 0.855 ± 0.051

**Q.** Which IRF reporter does the source give for `Cc1cnc2c(c1SCC(=O)N1CCc3ccccc31)c(=O)n(C)c(=O)n2C` here?
**A.** 1.01 ± 0.051

**Q.** With `CCOC(=O)c1ccc(N2C(=O)CC(N3CCN(c4ccc([N+](=O)[O-])cc4)CC3)C2=O)cc1` (centres undefined) as the compound, how does the IRF reporter read?
**A.** 1.06 ± 0.039

**Q.** With `CS(=O)(=O)C1CC2CCC(C1)N2C(=O)c1cccc(Oc2ccc(F)cc2)c1` (centres undefined) as the compound, how does the IRF reporter read?
**A.** 0.94 ± 0.048

**Q.** How did the IRF reporter turn out when `Cn1ccc(C(=O)Nc2nc(C(C)(C)C)cs2)n1` was run?
**A.** 0.993 ± 0.055

**Q.** Which IRF reporter does the source give for `NC(=S)c1cc2ccc(O)cc2oc1=O` here?
**A.** 0.925 ± 0.043
